Bioassay records: PubChem, National Center for Advancing Translational Sciences (NCATS)
Many of the other results were omitted from the sample, so hits are more common in it than they were.
LmPK inhibitor: LmPK (Leishmania mexicana) enzyme inhibition; purified LmPK, Kinase-Glo ATP luminescence, 1 h; AID 1721; Potency, µM (top dose mostly 57.5 µM), for the others: at the highest dose activity change, negative = inhibition, actives largely listed as inhibitors; 290,000 tested, 0.37% active; active means well fitted curve in the direction sought with a large enough effect; inconclusive means small, poorly fitted or top-dose-only effect, or another doubt; inactive means no such curve, though single readings can be large; an effect the other way counts as inactive or inconclusive; further: potency means the concentration at half of the fitted maximal effect; on the % scale 0 is the no-effect control and ±100 the full control effect
Target sequence (Q27686 whole entry, looked up): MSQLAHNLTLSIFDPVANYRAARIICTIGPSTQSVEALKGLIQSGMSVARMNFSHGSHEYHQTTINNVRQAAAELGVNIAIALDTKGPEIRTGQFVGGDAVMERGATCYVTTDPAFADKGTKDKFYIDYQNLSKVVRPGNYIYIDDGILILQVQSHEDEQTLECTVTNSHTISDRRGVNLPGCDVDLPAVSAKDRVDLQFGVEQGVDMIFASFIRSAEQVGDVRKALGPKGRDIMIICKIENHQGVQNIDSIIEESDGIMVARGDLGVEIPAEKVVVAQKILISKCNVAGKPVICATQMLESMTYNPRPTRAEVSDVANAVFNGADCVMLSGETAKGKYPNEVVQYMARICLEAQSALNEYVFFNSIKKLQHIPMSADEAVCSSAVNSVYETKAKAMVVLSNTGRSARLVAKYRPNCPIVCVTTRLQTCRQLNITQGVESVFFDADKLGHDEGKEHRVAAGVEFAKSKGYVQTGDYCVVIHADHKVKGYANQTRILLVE
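Purified LmPK (0.1 nM) converted ADP (0.1 mM) to ATP with PEP (0.5 mM) in imidazole buffer pH 7.2 with KCl and MgCl2, 1 h at room temperature. ATP was read by Kinase-Glo luminescence; data normalized to uninhibited and no-enzyme controls.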
SARS PLpro yeast: SARS-CoV PLP inhibition in yeast; 330,000 tested, 0.19% active; Potency, µM (doses to about 32.9 µM), for the others: top-dose activity, positive = growth rescue, actives largely listed as activators; S. cerevisiae expressing SARS-CoV PLpro, growth rescue; AID 485353; further: potency means the concentration at half of the fitted maximal effect; 0% is about no effect; nearly all actives have a fitted effect of over 55% in size
Shiga inhibitor: inhibitors of Shiga toxin in Vero cells; Vero cells, Shiga toxin protein synthesis inhibition reporter; inhibition, % at 38.7 µM; 290,000 tested, 9.2% active; AID 2315; in the data active means inhibition mostly above about 28%, no sharp cut-off; inactive means mostly below about 43%; further: 0% is about no effect
Cycloheximide cs: affects cycloheximide protein synthesis inhibition readout, counter-screen; cell reporter, cycloheximide protein synthesis inhibition counterscreen; max response, %; 300,000 tested, 12% active; AID 2314; in the data active means max response mostly above about 13%, no sharp cut-off; inactive means mostly below about 14%; further: read at 38.3 µM for the half of the compounds with a filed dose; 0% is about no effect
NS1 inh: inhibitors of influenza NS1 protein function; Potency, µM (doses to about 46.1 µM), without a hit: top-dose activity, positive = more growth; 270,000 tested, 0.4% active; further: potency means the concentration at half of the fitted maximal effect; actives are rising curves; nearly all actives have a fitted effect of over 50% in size
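Growth recovery, yeast-based: influenza A NS1 expressed in S. cerevisiae causes slow growth, and suppressors are detected by OD600. The parent strain without NS1 is used as positive control.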
Tb PYK inh: blocks Trypanosoma brucei pyruvate kinase; Q57TT1; TbPYK enzyme, Kinase-Glo Plus ATP luminescence, 45 min; Potency, µM (highest dose often 76.8 µM), inactives show at the top dose activity, negative = inhibition, usual class: inhibitors; 410,000 tested, 0.12% active; AID 624173; active means well fitted curve in the direction sought with a large enough effect; inconclusive means small, poorly fitted or top-dose-only effect, or another doubt; inactive means no such curve, though single readings can be large; an effect the other way counts as inactive or inconclusive; further: potency means the concentration at half of the fitted maximal effect; on the % scale 0 is the no-effect control and ±100 the full control effect; nearly all actives have a fitted effect of over 50% in size
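Glycolytic pyruvate kinase of T. brucei was incubated with substrate, test compound and 130 uM ADP for 45 minutes at room temperature. Luminescent Kinase-Glo Plus signal was measured after 10 minutes.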
The depositor's hits bear a star; i = inactive; ? = inconclusive; . = not tested or not shown. Unless noted, the call rests on the fitted dose curve.

SMILES | LmPK inhibitor | SARS PLpro yeast | Shiga inhibitor | Cycloheximide cs | NS1 inh | Tb PYK inh
O=C(Cc1ccccc1)NCC(=O)N1CCCCCC1 | -3% | 1% | 23 | 19* | 1% | 1%
O=C(Nc1ccc(CN2CCOCC2)cc1)c1cccc(-c2cc3ccccc3oc2=O)c1 | 1% | 1% | 32 | 9 | 2% | -3%
COc1cc2c(cc1NC(=O)Cc1ccc(C)cc1)oc1ccccc12 | -3% | -2% | 93* | 73* | 12% | -5%
Cc1ccc(S(=O)(=O)Nc2ccc(Nc3nccn4c(-c5cccc(OC(F)(F)F)c5)cnc34)cc2)cc1 | . | . | . | . | . | 0%
CCC(CC)C(=O)c1c[nH]c(C(=O)NCc2ccc(F)cc2)c1 | 2% | 1% | -2 | -4 | 4% | 4%
CCCCn1nc2cc(C(=O)NCCc3cccs3)ccc2c1OCC | 7% | -5% | 38 | 11 | -1% | 2%
O=C(c1ccc(-c2cc(Cl)ccc2Cl)o1)N1CCOCC1 | -5% | 0% | 38 | 16* | -32% | -1%
CCN1CCN(C(C(=O)NC2CCCCC2)c2ccnc3ccccc23)CC1 (centres undefined) | . | . | . | . | . | 0%
CC1CCCN(CCOc2ccc3ccccc3c2Br)C1 (centres undefined) | 1% | 0% | 43* | 14 | -7% | -17%
CCn1nc(C(=O)OCC(=O)c2ccc(F)cc2)c2ccccc2c1=O | 3% | -1% | 20 | 10 | . | 2%
O=C1NC(c2ccc(Br)cc2)Nc2sc3c(c21)CCC3 (centres undefined) | 3% | -3% | 23 | 15 | 0% | -21%
CSc1ccccc1NC(=O)COc1ccc(Cl)cc1 | 0% | -18% | 48* | 32* | -22% | 3%
O=C(O)c1ccc(/C=C/c2ccc3cccc(O)c3n2)cc1 | -21% | -7% | 82* | 41* | . | -6%
CCc1ccc(-c2ccc(SCC(=O)Nc3nnc(C)s3)nn2)cc1 | -1% | 0% | 80* | 21 | 3% | 3%
O=C(CSC(=S)N1CCSCC1)c1ccc(Cl)cc1 | 0% | 1% | 82* | 39* | . | 4%
CCN(CC)S(=O)(=O)c1ccc2c(c1)N(CC(=O)N1CCN(c3cccc(C)c3)C(C)C1)C(=O)CO2 (centres undefined) | . | . | . | . | . | -7%
Clc1ccc(CN2CCc3c([nH]c4ccccc34)C2)cc1Cl | -3% | -6% | -4 | -3 | -7% | 9%
Cc1ccc(NC(=O)CCN2CCN(CCO)CC2)cc1 | . | . | . | . | . | -15%
CCc1nnc(NC(=O)C2COc3ccccc3O2)s1 (centres undefined) | -11% | -6% | 42 | 36* | -5% | -4%
Cc1ccccc1-c1nc2cc(NC(=O)C3CC3)ccc2o1 | -9% | -18% | 109* | 43* | -90% | -6%
Nc1cccc2cc(-c3ccccc3)oc12 | . | -1% | . | . | . | -3%
CCOc1ccc(N(Cc2ccc(OC)c(OC)c2)C(=O)c2ccco2)cc1 | 2% | 20% | 49 | 9 | 0% | 0%
COCCCN(C(=O)C1=COCCO1)c1c(N)n(Cc2ccccc2)c(=O)[nH]c1=O | . | . | . | . | . | -1%
Nc1ccc2oc3ccc(N)cc3c(=O)c2c1 | -12% | 6% | 39 | 38* | -3% | -3%
CC(=O)C1=NN(c2ccccc2)C(c2ccc3c(c2)OCO3)N1c1ccc(N2CCOCC2)cc1 (centres undefined) | 0% | 3% | -4 | -3 | 7% | 4%
SMILES | LmPK inhibitor | SARS PLpro yeast | Shiga inhibitor | Cycloheximide cs | NS1 inh | Tb PYK inh
O=C1C(=O)N(CCN2CCOCC2)C(c2ccccc2)/C1=C(\O)c1ccc2c(c1)OCCO2 (centres undefined) | -10% | -4% | 23* | 36* | -11% | -8%
O=C(Oc1ccc(Cl)c2cccnc12)c1cccc([N+](=O)[O-])c1 | 1% | -68% | -12 | 1 | 20% | -5%
CSc1ccccc1OCc1cc(C(=O)N2CCCC(C)C2)no1 (centres undefined) | -7% | 7% | 89* | 27* | -24% | 1%
CN(CCC1CCCCO1)C(=O)c1cc(COc2ccc(F)cc2F)on1 (centres undefined) | 7% | 2% | 44 | 21* | -18% | 1%
O=C(NC(=S)NC(=O)c1ccccc1F)c1ccccc1F | 0% | -56% | 73* | 40* | 0% | 3%
CCCCC(=O)Nc1cc(C)c(O)c(-c2nc3ncccc3o2)c1 | . | . | . | . | . | 1%
Cc1ccccc1NC(=O)N1CCCC1C(=O)NCc1cccs1 (centres undefined) | 0% | ? | 6 | -1 | 2% | -7%
CN(C)c1ccc(/C=N/N=C/c2ccccc2O)cc1 | -8% | 2% | 171* | 76* | -22% | -15%
C/C(=N\NC(=O)c1ccc(Cn2cc(Br)cn2)o1)c1cccc(NC(=O)C(C)C)c1 | -1% | 5% | 9 | 20* | 4% | 3%
O=C(COC(=O)c1cc(S(=O)(=O)N2CCOCC2)ccc1F)Nc1ccc(Cl)cn1 | . | -3% | . | . | . | -11%
Cc1cc(=O)[nH]c(SCC(=O)N2CCN(C(=O)c3ccco3)CC2)n1 | . | -10% | . | . | . | 15%
O=C(NNC(=O)c1cc(OCC(F)(F)F)ccc1OCC(F)(F)F)c1cccc(C(F)(F)F)c1 | 0% | -2% | 56* | 20* | -17% | 4%
Cc1sc(NC(=O)C2CCCCC2)c(C#N)c1-c1ccccc1 | 5% | -4% | 142* | 57* | -1% | -9%
COc1ccc(C2CC(c3ccccc3)Oc3cc(OC)c(OC)c(OC)c32)cc1 (centres undefined) | . | . | -2 | 19 | . | .
CCc1c(C)[nH]c2ccc(OC)cc2c1=S | ? | -1% | -11 | -2 | -4% | 2µM*
COc1ccccc1CC(=O)O/N=C(\N)c1ccccn1 | -1% | -1% | 92* | 42* | -3% | 0%
COc1ccc(-c2cc([C@H](O)C3CCCCN3)c3ccccc3n2)cc1 (some centres undefined) | . | . | . | . | 8% | .
CCn1nnc(NC(=O)c2ccccc2Br)n1 | -7% | -3% | 71* | 27* | 6% | -5%
CC1CCC(NC(=O)CN2C(=O)c3cccnc3Oc3ccc(Cl)cc32)CC1 (centres undefined) | 2% | 0% | 28 | 16* | 4% | 3%
Cc1ccc(NC(=O)COC(=O)c2ccnn2C)cc1 | -4% | -4% | 93 | 32* | -8% | 1%
Clc1cccc(-c2cc3nc4c(c(N5CCN(c6cnccn6)CC5)n3n2)CCCC4)c1 | 0% | -1% | 37* | 38* | 8% | 0%
O=C(Nc1ccc(NC(=O)c2ccc(Cl)cc2Cl)cc1)c1ccc2c(c1)OCO2 | 1% | 1% | 10 | -1 | 1% | -3%
CCN(c1ccccc1)S(=O)(=O)c1ccc(OC)c(NC(=O)CNCCc2ccccc2)c1 | 5% | -1% | 36 | 25* | 9% | 3%
Cc1ccc(C(=O)OCC(=O)NCc2cccs2)cc1C | 6% | -1% | 11 | 14* | -2% | 3%
Cc1c(C(=O)Nc2ccc(OCc3ccccc3)cc2)cccc1[N+](=O)[O-] | 4% | 2% | -4 | 8 | 12% | 1%
CC1CCCC(C)N1C(=O)c1cc(-c2ccc(Cl)c(Cl)c2)on1 (centres undefined) | -1% | 4% | 2 | -1 | -78% | -3%
